# From PubChem BioAssay (Tox21)
# Values joined by “and” are separate entries in the source; they are usually repeats but may differ in a detail not shown here. Identical values can stand only once. Results filed as inconclusive are left out. Entries that show only a call come without a potency. The source holds several records for some structures; these can differ, active in one and inactive in another. Active and inactive are the calls of the source. The call rests on the fitted dose curve; in most records, active means well fitted curve in the direction sought with a large enough effect in the repeat runs; inconclusive means weak or mixed curves; inactive means no such curve, though single readings can be large; an effect the other way counts as inactive or inconclusive.
# Assays:
# [1] = qHTS RealTime-Glo MT Cell Viability Assay in HEK293 cells - 16 hour (AID 1224872); further: nearly all actives have a fitted effect of over 50% in size; further: potency means the concentration at half of the fitted maximal effect; on activity change, negative = cytotoxicity: top concentration of the series differs between compounds
# Outline: (§1)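 Homogeneous bioluminescent viability format in HEK293 cells (600 cells/well). Following 5 h at 37 C/5% CO2, 23 nL compound was pintooled; the signal was measured repeatedly during 40 h incubation.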
# [2] = qHTS RealTime-Glo MT Cell Viability Assay in HepG2 cells - 8 hour (AID 1224873); further: nearly all actives have a fitted effect of over 55% in size
# Outline: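 HepG2 cells mixed with RealTime-Glo MT reagents (NanoLuc plus cell-permeant prosubstrate) were seeded at 600 cells/well, incubated 5 h at 37 C/5% CO2, then pinned with compounds in DMSO; nonlytic luminescence tracked viability during 40 h treatment.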
# [3] = qHTS RealTime-Glo MT Cell Viability Assay in HEK293 cells - 40 hour (AID 1224874); details: RealTime-Glo luminescence; max response: stronger effect = lower value; further: nearly all actives have a fitted effect of over 50% in size; further: potency means the concentration at half of the fitted maximal effect
# Outline: (§2)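 Luminescence readout at each listed time point; HEK293, 600 cells/well, RealTime-Glo MT reagent added with cells; compounds pinned (23 nL in DMSO) after 5 h at 37 C; continuous culture at 37 C.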
# [4] = A CellTox Green Cytotoxicity Assay to monitor cytotoxicity in HEK293 cells - 24 hour (AID 1224875); further: nearly all actives have a fitted effect of over 45% in size; further: potency means the concentration at half of the fitted maximal effect; on activity change: series mostly up to about 77 µM
# Outline: (§3)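 Read-out: fluorescence of a cell-impermeant cyanine dye staining DNA of dead cells, proportional to cytotoxicity. HEK293, 600 cells/well with reagent, compound (23 nL DMSO) added after 5 h; reads at 0, 8, 16, 24, 32, 40 h.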
# [5] = A CellTox Green Cytotoxicity Assay to monitor cytotoxicity in HepG2 cells - 16 hour (AID 1224876); further: nearly all actives have a fitted effect of over 45% in size; further: potency means the concentration at half of the fitted maximal effect
# Outline: (§4)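 HepG2, 600 cells/well premixed w/ CellTox Green; 5 h settle, 37 C/5% CO2; pintool cpd add (DMSO); 37 C, 40 h; fluorescence read at 0, 8, 16, 24, 32, 40 h.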
# [6] = qHTS RealTime-Glo MT Cell Viability Assay in HepG2 cells - 32 hour (AID 1224877); further: nearly all actives have a fitted effect of over 55% in size
# Outline: (§5)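 Cell number in HepG2 cultures estimated from NanoLuc luminescence generated by metabolic reduction of a prosubstrate by living cells. The homogeneous, nonlytic format allowed repeated reads at 0, 8, 16, 24, 32 and 40 h of compound exposure.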
# [7] = A CellTox Green Cytotoxicity Assay to monitor cytotoxicity in HepG2 cells - 24 hour (AID 1224878); further: nearly all actives have a fitted effect of over 45% in size; further: potency means the concentration at half of the fitted maximal effect
# Outline: as §4
# [8] = A CellTox Green Cytotoxicity Assay to monitor cytotoxicity in HepG2 cells - 40 hour (AID 1224879); further: nearly all actives have a fitted effect of over 40% in size; further: potency means the concentration at half of the fitted maximal effect
# Outline: as §4
# [9] = qHTS RealTime-Glo MT Cell Viability Assay in HEK293 cells - 0 hour (AID 1224880); further: top concentration of the series differs between compounds; nearly all actives have a fitted effect of over 45% in size
# Outline: as §2
# [10] = A CellTox Green Cytotoxicity Assay to monitor cytotoxicity in HEK293 cells - 32 hour (AID 1224881); further: nearly all actives have a fitted effect of over 40% in size; further: potency means the concentration at half of the fitted maximal effect
# Outline: as §3
# [11] = A CellTox Green Cytotoxicity Assay to monitor cytotoxicity in HepG2 cells - 0 hour (AID 1224882); further: nearly all actives have a fitted effect of over 35% in size
# Outline: as §4
# [12] = A CellTox Green Cytotoxicity Assay to monitor cytotoxicity in HepG2 cells - 32 hour (AID 1224883); further: nearly all actives have a fitted effect of over 50% in size; further: potency means the concentration at half of the fitted maximal effect
# Outline: as §4
# [13] = qHTS RealTime-Glo MT Cell Viability Assay in HepG2 cells - 16 hour (AID 1224885); further: nearly all actives have a fitted effect of over 50% in size
# Outline: as §5
# [14] = qHTS RealTime-Glo MT Cell Viability Assay in HEK293 cells - 24 hour (AID 1224886); further: nearly all actives have a fitted effect of over 50% in size; further: potency means the concentration at half of the fitted maximal effect; on activity change, negative = cytotoxicity: top concentration of the series differs between compounds
# Outline: as §1
# [15] = qHTS RealTime-Glo MT Cell Viability Assay in HEK293 cells - 8 hour (AID 1224887)
# Outline: as §2
# [16] = A CellTox Green Cytotoxicity Assay to monitor cytotoxicity in HEK293 cells - 16 hour (AID 1224888); further: nearly all actives have a fitted effect of over 35% in size
# Outline: as §3
# [17] = qHTS RealTime-Glo MT Cell Viability Assay in HepG2 cells - 0 hour (AID 1224889); further: nearly all actives have a fitted effect of over 50% in size
# Outline: as §5
# [18] = A CellTox Green Cytotoxicity Assay to monitor cytotoxicity in HepG2 cells - 8 hour (AID 1224890); further: nearly all actives have a fitted effect of over 45% in size
# Outline: as §4
# [19] = qHTS assay to identify small molecule antagonists of the estrogen receptor alpha (ER-alpha) signaling pathway using the BG1 cell line in the presence of 0.1 nM 17-beta-estradiol - cell viability counter screen (AID 1259241); further: nearly all actives have a fitted effect of over 40% in size
# Outline: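 The cell line endogenously expresses full-length ER-alpha and carries four EREs driving luciferase. Cells are cultured 5 days hormone-free, treated 22 hr with compounds and 0.1 nM estradiol, then viability is read by fluorescence.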
# [20] = A CellTox Green Cytotoxicity Assay to monitor cytotoxicity in HEK293 cells - 8 hour (AID 1224884); further: nearly all actives have a fitted effect of over 35% in size; further: potency means the concentration at half of the fitted maximal effect
# Outline: as §3
smiles,measurement,setting,value
OCCCS,Potency,[1],inactive
same,Potency,[2],inactive
same,max response,[3],7.88% (inactive)
same,Potency,[4],inactive
same,Potency,[5],inactive
same,Potency,[6],inactive
same,Potency,[7],inactive
same,Potency,[8],inactive
same,Potency,[9],inactive
same,Potency,[10],inactive
same,Potency,[11],inactive
same,Potency,[12],inactive
same,Potency,[13],inactive
same,Potency,[14],inactive
same,Potency,[15],inactive
same,Potency,[16],inactive
same,Potency,[17],inactive
same,Potency,[18],inactive
same,Potency,[19],inactive
Oc1c(Br)cc(Br)c2cccnc12,Potency,[1],inactive
same,Potency,[2],inactive
same,Potency,[3],19 µM (active)
same,Potency,[4],inactive
same,Potency,[5],inactive
same,Potency,[6],inactive
same,Potency,[7],inactive
same,Potency,[8],inactive
same,Potency,[9],inactive
same,Potency,[10],inactive
same,Potency,[11],inactive
same,Potency,[12],inactive
same,Potency,[20],inactive
same,Potency,[13],inactive
same,Potency,[14],inactive
same,Potency,[15],inactive
same,Potency,[16],inactive
same,Potency,[17],inactive
same,Potency,[19],inactive
c1cc2c3c(c1)ccc1cccc(c13)C2,Potency,[1],inactive
same,Potency,[2],inactive
same,max response,[3],-20.7% (inactive)
same,Potency,[4],56.1 µM (active)
same,Potency,[5],inactive
same,Potency,[6],inactive
same,Potency,[7],inactive
same,Potency,[8],inactive
same,Potency,[9],inactive
same,Potency,[10],50 µM (active)
same,Potency,[11],inactive
same,Potency,[12],inactive
same,Potency,[20],56.1 µM (active)
same,Potency,[13],inactive
same,Potency,[14],inactive
same,Potency,[15],inactive
same,Potency,[17],inactive
same,Potency,[18],inactive
same,Potency,[19],inactive
C=C(C)C(=O)OCCC[Si](Cl)(Cl)Cl,Potency,[1],inactive
same,Potency,[2],inactive
same,max response,[3],-5.22% (inactive)
same,Potency,[4],inactive
same,Potency,[5],inactive
same,Potency,[6],inactive
same,Potency,[7],inactive
same,Potency,[8],inactive
same,Potency,[9],inactive
same,Potency,[10],inactive
same,Potency,[12],inactive
same,Potency,[20],inactive
same,Potency,[13],inactive
same,Potency,[14],inactive
same,Potency,[15],inactive
same,Potency,[16],inactive
same,Potency,[18],inactive
same,Potency,[19],inactive
O=C1OC(=O)c2ccc3c4c(ccc1c24)C(=O)OC3=O,Potency,[1],inactive
same,Potency,[2],inactive
same,max response,[3],0.327% (inactive)
same,Potency,[4],inactive
same,Potency,[5],inactive
same,Potency,[6],inactive
same,Potency,[7],inactive
same,Potency,[8],inactive
same,Potency,[9],inactive
same,Potency,[10],inactive
same,Potency,[11],inactive
same,Potency,[20],inactive
same,Potency,[13],inactive
same,Potency,[14],inactive
same,Potency,[15],inactive
same,Potency,[16],inactive
same,Potency,[17],inactive
same,Potency,[18],inactive
same,Potency,[19],inactive
CCN1CCN(c2cc(-c3ccc(F)cc3)c3c(n2)CCCCCC3)CC1,"activity change, negative = cytotoxicity",[1],2.72% [at 15.8 µM] (inactive)
same,"viability change, negative = cytotoxic",[2],1.26% [at 15.8 µM] (inactive)
same,max response,[3],-18.7% (inactive)
same,activity change,[4],"2.45% [at 15.8 µM, stronger effect = higher value] (inactive)"
same,cytotoxicity increase,[5],12.3% [at 15.8 µM] (inactive)
same,"activity change, negative = cytotoxic",[6],-10.2% [at 15.8 µM] (inactive)
same,cytotoxicity,[7],24% [at 15.8 µM] (inactive)
same,Potency,[8],11.7 µM (active)
same,"activity change, negative = cytotoxicity",[9],9.2% [at 15.8 µM] (inactive)
same,cytotoxicity increase,[10],10% [at 15.8 µM] (inactive)
same,cytotoxicity,[11],-0.25% [at 15.8 µM] (inactive)
same,cytotoxicity increase,[12],34% [at 15.8 µM] (inactive)
same,cytotoxicity increase,[20],-3.6% [at 15.8 µM] (inactive)
same,"activity change, negative = cytotoxic",[13],-4% [at 15.8 µM] (inactive)
same,"activity change, negative = cytotoxicity",[14],-6.43% [at 15.8 µM] (inactive)
same,"activity change, negative = cytotoxicity",[15],3.49% [at 15.8 µM] (inactive)
same,activity change,[16],"4.21% [at 15.8 µM, stronger effect = higher value] (inactive)"
same,"activity change, negative = cytotoxicity",[17],21.1% [at 15.8 µM] (inactive)
same,"activity change, negative = cytotoxicity",[19],4.69% [at 19 µM] (inactive)
CCCCC(CC)COC(=O)c1ccc(O)cc1 (configuration not stated),Potency,[1],54.7 µM (active)
same,Potency,[2],inactive
same,Potency,[3],48.8 µM (active)
same,Potency,[4],43.5 µM (active) and 21.9 µM (active)
same,Potency,[5],inactive and 30.9 µM (active)
same,Potency,[6],inactive
same,Potency,[7],34.7 µM (active)
same,Potency,[8],34.7 µM (active)
same,Potency,[9],inactive
same,Potency,[10],43.5 µM (active) and 21.9 µM (active)
same,Potency,[11],inactive
same,Potency,[12],34.7 µM (active)
same,Potency,[20],43.5 µM (active)
same,Potency,[13],inactive
same,Potency,[14],54.7 µM (active)
same,Potency,[17],inactive
same,Potency,[19],inactive
C[Si](C)O[Si](C)C,Potency,[1],inactive
same,Potency,[2],inactive
same,max response,[3],-8.35% (inactive)
same,Potency,[4],inactive
same,Potency,[5],inactive
same,Potency,[6],inactive
same,Potency,[7],inactive
same,Potency,[8],inactive
same,Potency,[9],inactive
same,Potency,[10],inactive
same,Potency,[11],inactive
same,Potency,[12],inactive
same,Potency,[13],inactive
same,Potency,[14],inactive
same,Potency,[15],inactive
same,Potency,[16],inactive
same,Potency,[17],inactive
same,Potency,[18],inactive
same,Potency,[19],inactive
CC1CNCC(C)O1 (configuration not stated),Potency,[1],inactive
same,Potency,[2],inactive
same,max response,[3],11.7% (inactive)
same,Potency,[4],inactive
same,Potency,[5],inactive
same,Potency,[6],inactive
same,Potency,[7],inactive
same,Potency,[8],inactive
same,Potency,[9],inactive
same,Potency,[10],inactive
same,Potency,[11],inactive
same,Potency,[20],inactive
same,Potency,[13],inactive
same,Potency,[14],inactive
same,Potency,[15],inactive
same,Potency,[16],inactive
same,Potency,[17],inactive
same,Potency,[18],inactive
same,Potency,[19],inactive
NC(=O)c1ccccc1N,Potency,[1],inactive
same,Potency,[2],inactive
same,max response,[3],-1.93% (inactive)
same,Potency,[4],inactive
same,Potency,[5],inactive
same,Potency,[6],inactive
same,Potency,[7],inactive
same,Potency,[8],inactive
same,Potency,[9],inactive
same,Potency,[11],inactive
same,Potency,[12],inactive
same,Potency,[20],inactive
same,Potency,[13],inactive
same,Potency,[14],inactive
same,Potency,[15],inactive
same,Potency,[16],inactive
same,Potency,[17],inactive
same,Potency,[18],inactive
same,Potency,[19],inactive
